From PubChem BioAssay (NCI)
Compounds without any hit were thinned out: in the full panel of roughly 79,000, 15% have a hit. Active and inactive are the calls of the source. Cut-off read from the data, not from the text of the source: active = growth inhibition above about 70%; inactive = the rest.

Tests used:
[1] = NCI Yeast Anticancer Drug Screen. Data for the rad52 strain (AID 147);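 note: 0% = growth of vehicle-treated control cultures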; details: S. cerevisiae rad52 mutant growth inhibition, stronger effect = higher value
Summary of the method: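 Genetically altered yeast (DNA damage repair defect) treated with compound; inhibition calculated relative to vehicle.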

[2] = NCI Yeast Anticancer Drug Screen. Data for the wt1 strain (AID 149);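 note: 0% = growth of vehicle-treated wt1 cultures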; details: S. cerevisiae wt1 strain (SPY 50644) growth inhibition, stronger effect = higher value
Summary of the method: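 Measured: growth of wt1 yeast under compound versus vehicle treatment, reported as inhibition.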

[3] = NCI Yeast Anticancer Drug Screen. Data for the rad50EPP+ strain (AID 151);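 note: 0% = growth of vehicle-treated control cultures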; details: S. cerevisiae rad50 mutant strain, stronger effect = higher value
Summary of the method: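 Strain rad50EPP+; compound exposure; % growth inhibition vs vehicle.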

[4] = NCI Yeast Anticancer Drug Screen. Data for the rad50 strain (AID 155);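 note: 0% = growth of vehicle-only cultures of the same strain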; details: S. cerevisiae rad50 strain growth inhibition, stronger effect = higher value
Summary of the method: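 Growth of the mutant yeast was measured after compound exposure and referenced to vehicle-treated cultures.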

[5] = NCI Yeast Anticancer Drug Screen. Data for the rad14 strain (AID 159);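 note: 0% = growth of vehicle-treated control cultures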; details: S. cerevisiae rad14 strain growth inhibition, stronger effect = higher value
Summary of the method: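 Here, inhibition of yeast growth was measured after compound exposure, using a strain with a genetic defect in DNA damage repair and vehicle-treated cultures as the reference.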

[6] = NCI Yeast Anticancer Drug Screen. Data for the sgs1 mgt1 strain (AID 161);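 note: 0% = growth of cultures given vehicle only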; details: S. cerevisiae sgs1 mgt1 strain, stronger effect = higher value
Summary of the method: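 Mutant yeast exposed to compound; growth scored against vehicle-only wells.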

[7] = NCI Yeast Anticancer Drug Screen. Data for the CLN2oe strain (AID 163);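 note: 0% = growth of vehicle-only control cultures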; details: S. cerevisiae CLN2oe strain, stronger effect = higher value
Summary of the method: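 Strain altered in cell-cycle control, incubated with compound; growth compared to solvent-treated controls.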

[8] = NCI Yeast Anticancer Drug Screen. Data for the cln2 rad14 strain (AID 165);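 note: 0% = growth equal to vehicle treated cultures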; details: S. cerevisiae cln2 rad14 strain, stronger effect = higher value
Summary of the method: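 The screen exposed genetically defined yeast (cln2 rad14) to test compounds and scored growth inhibition relative to vehicle-treated controls.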

[9] = NCI Yeast Anticancer Drug Screen. Data for the bub3 strain (AID 167); details: S. cerevisiae bub3 mutant strain, stronger effect = higher value
Summary of the method: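 Whole-cell yeast assay. The mutant strain was incubated with compounds, and growth inhibition was determined by comparison with vehicle-treated cells.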

[10] = NCI Yeast Anticancer Drug Screen. Data for the wt2 strain (AID 169);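 note: 0% = growth of vehicle-treated yeast cultures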; details: S. cerevisiae wt2 strain growth inhibition, stronger effect = higher value
Summary of the method: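 Steps: yeast strain treated with compound; growth recorded; inhibition calculated relative to cultures given vehicle alone.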

[11] = NCI Yeast Anticancer Drug Screen. Data for the mlh1 strain (AID 171);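 note: 0% = growth of vehicle-treated control cultures of the same strain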; details: S. cerevisiae mlh1 strain growth inhibition, stronger effect = higher value
Summary of the method: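 Yeast screen: mutant strain plus compound, growth scored against vehicle control wells.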

[12] = NCI Yeast Anticancer Drug Screen. Data for the mlh1 rad18 strain (AID 175); details: S. cerevisiae mlh1 rad18 strain growth inhibition, stronger effect = higher value
Summary of the method: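 Compound-treated yeast growth, normalised to vehicle controls. Strain bears defined DNA repair mutations.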

[13] = NCI Yeast Anticancer Drug Screen. Data for the rad18 strain (AID 177); details: S. cerevisiae rad18 mutant growth inhibition, stronger effect = higher value
Summary of the method: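 Inhibition values reflect reduced yeast growth compared with vehicle-treated controls, using a strain engineered with a DNA damage repair defect.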

[14] = NCI Yeast Anticancer Drug Screen. Data for the mec2-1 strain (AID 157); details: S. cerevisiae mec2-1 strain, stronger effect = higher value
Summary of the method: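 Cells of the genetically defined mec2-1 yeast strain are incubated with test compound. Inhibition of growth is calculated against vehicle-treated controls.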

[15] = NCI Yeast Anticancer Drug Screen. Data for the sgs1 strain (AID 173);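 note: 0% = growth of vehicle-only control cultures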; details: S. cerevisiae sgs1 mutant, stronger effect = higher value
Summary of the method: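 Inhibition of yeast growth served as the measure. The mutant strain was treated with each compound, and growth was normalised to cultures receiving vehicle alone.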

[16] = at 5.0 µM (retest, dose inferred, filed as 0.5)
[17] = at 50.0 µM (retest, dose inferred, filed as 5.0)

Measured: growth inhibition

O=[N+]([O-])/C(C(Cl)=C(Cl)Cl)=C1/OCCS1
inactive: [1]; at 1.2 µM 30% | [2]; at 1.2 µM 4% | [2]; at 3.7 µM 30% | [3]; at 1.2 µM 20% | [3]; at 3.7 µM 37% | [3]; at 11.0 µM 61% | [3]; at 100.0 µM 64% | [4]; at 1.2 µM 19% | [4]; at 3.7 µM 56% | [4]; [16] 16% | [5]; at 1.2 µM 14% | [5]; at 3.7 µM 39% | [6]; [16] 40% | [7]; at 1.2 µM 15% | [7]; at 3.7 µM 44% | [8]; [16] -2% | [9]; at 1.2 µM 6% | [9]; at 3.7 µM 27% | [9]; [16] -12% | [10]; at 1.2 µM 7% | [10]; at 3.7 µM 32% | [11]; at 1.2 µM 11% | [11]; at 3.7 µM 48% | [12]; [16] 60%
active: [1]; at 3.7 µM 72% | [1]; at 11.0 µM 97% | [1]; at 33.0 µM 99% | [1]; at 100.0 µM 99% | [2]; at 11.0 µM 94% | [2]; at 33.0 µM 99% | [2]; at 100.0 µM 99% | [3]; at 33.0 µM 77% | [4]; at 11.0 µM 95% | [4]; at 33.0 µM 99% | [4]; [17] 100% | [4]; at 50.0 µM 90.5% | [4]; at 100.0 µM 99% | [5]; at 11.0 µM 96% | [5]; at 33.0 µM 99% | [5]; at 100.0 µM 98% | [6]; [17] 100% | [6]; at 50.0 µM 90.6% | [7]; at 11.0 µM 94% | [7]; at 33.0 µM 98% | [7]; at 100.0 µM 99% | [8]; [17] 99% | [8]; at 50.0 µM 91% | [9]; at 11.0 µM 90% | [9]; at 33.0 µM 99% | [9]; [17] 100% | [9]; at 50.0 µM 92.5% | [9]; at 100.0 µM 98% | [10]; at 11.0 µM 95% | [10]; at 33.0 µM 99% | [10]; at 100.0 µM 99% | [11]; at 11.0 µM 97% | [11]; at 33.0 µM 99% | [11]; at 100.0 µM 98% | [12]; [17] 100% | [12]; at 50.0 µM 86.2% | [13]; at 1.2 µM 86% | [13]; at 3.7 µM 93% | [13]; at 11.0 µM 97% | [13]; at 33.0 µM 99% | [13]; at 100.0 µM 98%

CCOP1(=O)C=C(Sc2ccc([N+](=O)[O-])cc2[N+](=O)[O-])C(C)(C)O1 (stereo not given)
active: [1]; at 100.0 µM 84% | [14]; at 100.0 µM 87% | [9]; at 100.0 µM 92% | [10]; at 100.0 µM 72% | [11]; at 100.0 µM 83% | [15]; at 100.0 µM 84%
inactive: [1]; at 1.2 µM 2% | [1]; at 3.7 µM 6% | [1]; at 11.0 µM 16% | [1]; at 33.0 µM 39% | [2]; at 1.2 µM 2% | [2]; at 3.7 µM 2% | [2]; at 11.0 µM 6% | [2]; at 33.0 µM 4% | [2]; at 100.0 µM 31% | [3]; at 1.2 µM -4% | [3]; at 3.7 µM -3% | [3]; at 11.0 µM -2% | [3]; at 33.0 µM 13% | [3]; at 100.0 µM 53% | [14]; at 1.2 µM 7% | [14]; at 3.7 µM 12% | [14]; [16] 27% | [14]; at 11.0 µM 18% | [14]; at 33.0 µM 41% | [14]; [17] 41% | [14]; at 50.0 µM 8.65% | [5]; at 1.2 µM 1% | [5]; at 3.7 µM 3% | [5]; at 11.0 µM 9% | [5]; at 33.0 µM 20% | [5]; at 100.0 µM 43% | [6]; [16] 23% | [6]; [17] 38% | [6]; at 50.0 µM 33% | [7]; at 1.2 µM 3% | [7]; at 3.7 µM 0% | [7]; at 11.0 µM 1% | [7]; at 33.0 µM 11% | [7]; at 100.0 µM 37% | [8]; [16] 7% | [8]; [17] 44% | [8]; at 50.0 µM 26.1% | [9]; at 1.2 µM 5% | [9]; at 3.7 µM 7% | [9]; [16] 11% | [9]; at 11.0 µM 16% | [9]; at 33.0 µM 40% | [9]; [17] 31% | [9]; at 50.0 µM 1.9% | [10]; at 1.2 µM 4% | [10]; at 3.7 µM 8% | [10]; at 11.0 µM 12% | [10]; at 33.0 µM 25% | [11]; at 1.2 µM 3% | [11]; at 3.7 µM 7% | [11]; at 11.0 µM 14% | [11]; at 33.0 µM 31% | [15]; at 1.2 µM 3% | [15]; at 3.7 µM 6% | [15]; at 11.0 µM 13% | [15]; at 33.0 µM 37% | [12]; [16] 25% | [12]; [17] 60% | [12]; at 50.0 µM 42.2%
